According to ChEMBL document CHEMBL1961873, “Compounds: GSK PKIS; Assays: Nanosyn kinase panel” (2012):

Assays:
[1] = target: T1, Tyrosine-protein kinase receptor TYRO3 (Homo sapiens) (UniProt Q06418); details: at 1 µM
T1 sequence (whole entry): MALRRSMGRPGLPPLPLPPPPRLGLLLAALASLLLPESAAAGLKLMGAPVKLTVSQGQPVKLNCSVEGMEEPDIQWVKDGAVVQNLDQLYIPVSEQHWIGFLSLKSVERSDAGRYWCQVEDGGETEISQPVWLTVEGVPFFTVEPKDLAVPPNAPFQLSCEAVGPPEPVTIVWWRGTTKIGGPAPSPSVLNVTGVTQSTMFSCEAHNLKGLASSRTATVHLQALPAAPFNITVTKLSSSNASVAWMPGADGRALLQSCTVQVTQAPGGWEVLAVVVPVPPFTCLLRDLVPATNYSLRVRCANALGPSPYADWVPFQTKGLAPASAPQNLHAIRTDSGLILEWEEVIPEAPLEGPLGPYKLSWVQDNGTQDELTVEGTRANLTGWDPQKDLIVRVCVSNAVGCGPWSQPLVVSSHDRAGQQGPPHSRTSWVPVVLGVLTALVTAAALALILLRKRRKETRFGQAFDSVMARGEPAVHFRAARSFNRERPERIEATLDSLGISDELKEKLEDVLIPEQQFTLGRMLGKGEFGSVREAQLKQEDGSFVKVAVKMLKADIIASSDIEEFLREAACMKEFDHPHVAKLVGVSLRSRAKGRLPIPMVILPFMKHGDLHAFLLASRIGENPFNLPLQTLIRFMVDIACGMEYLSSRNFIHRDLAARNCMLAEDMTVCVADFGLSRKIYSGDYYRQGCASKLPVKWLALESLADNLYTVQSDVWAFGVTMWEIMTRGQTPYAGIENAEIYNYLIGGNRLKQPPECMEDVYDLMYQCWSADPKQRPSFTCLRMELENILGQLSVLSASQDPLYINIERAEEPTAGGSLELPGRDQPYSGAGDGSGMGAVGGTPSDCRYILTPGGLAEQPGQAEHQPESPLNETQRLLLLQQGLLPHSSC

[2] = target: Tyrosine-protein kinase Yes (Homo sapiens) (UniProt P07947); details: at 0.1 µM
[3] = target: Tyrosine-protein kinase Yes (Homo sapiens) (UniProt P07947); details: at 1 µM
[4] = target: T2, Tyrosine-protein kinase ZAP-70 (Homo sapiens) (UniProt P43403); details: at 0.1 µM
T2 sequence (whole entry): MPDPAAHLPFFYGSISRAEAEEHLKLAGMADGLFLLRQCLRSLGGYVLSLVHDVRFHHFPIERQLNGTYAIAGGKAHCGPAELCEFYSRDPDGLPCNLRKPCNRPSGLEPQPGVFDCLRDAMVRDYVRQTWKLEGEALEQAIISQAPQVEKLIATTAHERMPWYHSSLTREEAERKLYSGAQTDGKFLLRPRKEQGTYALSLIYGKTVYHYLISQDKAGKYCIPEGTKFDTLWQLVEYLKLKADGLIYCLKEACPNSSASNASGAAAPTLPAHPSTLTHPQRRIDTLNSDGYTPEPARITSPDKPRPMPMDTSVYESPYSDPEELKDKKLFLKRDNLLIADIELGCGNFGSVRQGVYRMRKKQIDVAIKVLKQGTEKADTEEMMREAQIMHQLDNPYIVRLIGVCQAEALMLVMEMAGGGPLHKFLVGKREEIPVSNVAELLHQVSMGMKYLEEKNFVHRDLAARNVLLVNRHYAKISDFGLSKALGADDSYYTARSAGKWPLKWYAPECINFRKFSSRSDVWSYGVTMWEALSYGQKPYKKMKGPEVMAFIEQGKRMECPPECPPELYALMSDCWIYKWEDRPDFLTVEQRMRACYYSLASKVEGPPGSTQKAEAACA

[5] = target: T2, Tyrosine-protein kinase ZAP-70 (Homo sapiens); details: at 1 µM
[6] = target: Serine/threonine-protein kinase B-raf (Homo sapiens) (UniProt P15056); details: at 0.1 µM
[7] = target: Serine/threonine-protein kinase B-raf (Homo sapiens) (UniProt P15056); details: at 1 µM
[8] = test system: Serine/threonine-protein kinase B-raf (Homo sapiens), P15056 [V600E]; details: at 0.1 µM
[9] = test system: Serine/threonine-protein kinase B-raf (Homo sapiens), P15056 [V600E]; details: at 1 µM
[10] = target: RAF proto-oncogene serine/threonine-protein kinase (Homo sapiens) (UniProt P04049); details: at 0.1 µM;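 further: values are mean CRAF kinase inhibition from profiling of the GSK Published Kinase Inhibitor Set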
Sequence of RAF proto-oncogene serine/threonine-protein kinase (Homo sapiens) (P04049 whole entry): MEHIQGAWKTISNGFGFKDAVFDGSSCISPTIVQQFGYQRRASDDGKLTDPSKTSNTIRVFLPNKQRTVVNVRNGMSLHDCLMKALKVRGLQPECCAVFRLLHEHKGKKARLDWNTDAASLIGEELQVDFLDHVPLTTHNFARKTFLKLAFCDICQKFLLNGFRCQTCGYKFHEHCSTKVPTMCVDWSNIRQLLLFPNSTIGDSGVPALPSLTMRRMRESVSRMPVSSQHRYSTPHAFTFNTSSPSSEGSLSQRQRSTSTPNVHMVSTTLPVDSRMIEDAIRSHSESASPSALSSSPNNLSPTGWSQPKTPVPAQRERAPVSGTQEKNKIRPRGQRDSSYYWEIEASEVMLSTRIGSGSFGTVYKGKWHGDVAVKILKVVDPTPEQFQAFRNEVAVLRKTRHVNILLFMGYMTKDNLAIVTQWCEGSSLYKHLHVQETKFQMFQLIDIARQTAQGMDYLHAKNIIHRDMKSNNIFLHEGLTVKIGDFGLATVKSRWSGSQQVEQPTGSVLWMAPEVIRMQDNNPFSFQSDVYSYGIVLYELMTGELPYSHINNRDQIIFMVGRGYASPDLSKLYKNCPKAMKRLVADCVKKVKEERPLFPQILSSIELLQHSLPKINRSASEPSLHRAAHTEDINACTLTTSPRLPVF

Sequence of Tyrosine-protein kinase Yes (Homo sapiens) (P07947 2-543 limits assumed): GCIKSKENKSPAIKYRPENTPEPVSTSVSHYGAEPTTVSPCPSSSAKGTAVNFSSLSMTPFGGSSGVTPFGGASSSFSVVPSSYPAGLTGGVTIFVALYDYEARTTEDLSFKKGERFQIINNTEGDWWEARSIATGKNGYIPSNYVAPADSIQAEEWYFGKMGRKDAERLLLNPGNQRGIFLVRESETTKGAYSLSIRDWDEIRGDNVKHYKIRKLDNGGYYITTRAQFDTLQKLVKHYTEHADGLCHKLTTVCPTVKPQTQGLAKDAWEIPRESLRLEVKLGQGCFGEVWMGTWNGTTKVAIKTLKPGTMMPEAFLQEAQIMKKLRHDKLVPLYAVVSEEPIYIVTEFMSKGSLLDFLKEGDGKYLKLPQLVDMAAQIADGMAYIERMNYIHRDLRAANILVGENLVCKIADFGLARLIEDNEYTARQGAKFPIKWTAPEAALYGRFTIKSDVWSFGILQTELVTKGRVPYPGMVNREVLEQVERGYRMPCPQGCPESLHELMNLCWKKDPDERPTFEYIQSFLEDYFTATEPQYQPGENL
Sequence of Serine/threonine-protein kinase B-raf (Homo sapiens), P15056 [V600E] (P15056 whole entry V600E): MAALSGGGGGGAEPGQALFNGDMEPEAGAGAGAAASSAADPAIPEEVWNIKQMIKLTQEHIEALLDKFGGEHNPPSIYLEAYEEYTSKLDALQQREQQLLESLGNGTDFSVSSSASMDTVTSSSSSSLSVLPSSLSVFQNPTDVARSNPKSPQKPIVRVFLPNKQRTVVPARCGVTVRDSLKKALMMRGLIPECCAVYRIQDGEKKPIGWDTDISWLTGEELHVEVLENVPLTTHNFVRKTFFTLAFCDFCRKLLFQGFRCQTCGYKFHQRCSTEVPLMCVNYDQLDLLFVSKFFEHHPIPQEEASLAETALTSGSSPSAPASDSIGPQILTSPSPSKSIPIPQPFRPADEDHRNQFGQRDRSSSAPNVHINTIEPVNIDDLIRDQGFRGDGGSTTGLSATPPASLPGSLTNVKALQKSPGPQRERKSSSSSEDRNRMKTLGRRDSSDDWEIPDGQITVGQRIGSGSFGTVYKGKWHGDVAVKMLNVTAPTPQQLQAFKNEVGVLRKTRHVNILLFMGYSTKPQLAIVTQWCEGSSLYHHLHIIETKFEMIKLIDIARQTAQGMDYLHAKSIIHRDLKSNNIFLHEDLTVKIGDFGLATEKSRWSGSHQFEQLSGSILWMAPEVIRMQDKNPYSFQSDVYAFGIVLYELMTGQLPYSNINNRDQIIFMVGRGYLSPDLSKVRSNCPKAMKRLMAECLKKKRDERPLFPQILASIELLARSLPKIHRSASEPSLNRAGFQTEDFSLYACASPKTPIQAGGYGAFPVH
Sequence of Serine/threonine-protein kinase B-raf (Homo sapiens) (P15056 whole entry): as the sequence (P15056 whole entry V600E) above, with E600V counted along it

| Structure (SMILES) | inhibition [1] [%] | inhibition [2] [%] | inhibition [3] [%] | inhibition [4] [%] | inhibition [5] [%] | inhibition [6] [%] | inhibition [7] [%] | inhibition [8] [%] | inhibition [9] [%] | inhibition [10] [%] |
| --- | --- | --- | --- | --- | --- | --- | --- | --- | --- | --- |
| Cn1cc(C=C2C(=O)Nc3cccnc32)c2ccccc21 | 13.2 | 5.4 | 45.1 | 1.96 | 11.5 | 3.28 | 6.52 | 2.79 | 5.11 | -3.3 |
| CCn1c(-c2nonc2N)nc2c(C#CC(C)(C)O)nc(OC[C@@H](N)c3ccccc3)cc21 | 0.45 | 0.68 | 0.4 | -0.65 | -0.38 | -0.61 | 3.45 | -0.86 | 3.32 | -1.41 |
| NCc1ccc(-c2nc(-c3ccc(Cl)c(O)c3)c(-c3ccncc3)[nH]2)cc1 | 5.26 | 5.85 | 37.7 | 0.84 | 1.92 | – | – | – | – | 6.34 |
| CN1CCC(C(=O)Nc2n[nH]c3nnc(-c4ccccc4)cc23)CC1 | 5.28 | 3.36 | 3.47 | 4.09 | 5.43 | 7.26 | 7.83 | 8.27 | 7.58 | 16.6 |
| NC(=O)c1ccc(-c2nc(-c3ccccn3)c(-c3ccc4c(c3)OCO4)[nH]2)cc1 | 1.12 | 2.51 | 7.17 | 0.96 | -2.34 | – | – | – | – | -6.15 |
| CCN1CCC(CC(=O)Nc2n[nH]c3nc(-c4cccs4)c(Br)cc23)CC1 | 0.12 | -2.01 | 2.56 | -3.15 | -1.71 | -3.34 | -4.88 | -3.29 | -4.51 | 3.42 |
| CC(C)=Cc1cccc2c1/C(=N/Nc1ccc(S(N)(=O)=O)cc1)C(=O)N2 | 9.24 | 2.28 | 18 | 4.6 | 4.98 | 0.07 | 2.13 | 0.1 | 2.83 | 3.26 |
| CCn1c(-c2nonc2N)nc2cncc(C(=O)N3CCNCC3)c21 | 2.14 | 2.93 | 3.85 | 2.85 | 4.99 | 9.15 | 11.5 | 6.08 | 5.58 | 4.15 |
| O=C1NC(=O)C(c2cccc(Cl)c2)=C1Nc1ccc(O)c(Cl)c1 | 0.29 | 2.84 | 2.76 | 1.5 | 2.74 | 1.14 | 6 | 0.91 | 7.11 | 0.68 |
| COc1cc2ncn(-c3cc(O[C@@H](C)c4ccccc4Cl)c(C(N)=O)s3)c2cc1OC | 6 | 6.69 | 33.2 | – | 2.45 | 5.9 | 5.17 | 4.21 | 4.64 | -0.12 |
| Cc1ccc(C(=O)NC2CCCCC2)cc1-c1ccc(C(=O)NCC2CC2)cc1 | -0.08 | 1.31 | 1.09 | 2.48 | 6.15 | 3.92 | 3.21 | 3.15 | 3.03 | 4.27 |
| CCCN1CCC=C(c2ccc(Nc3nc(Nc4ccccc4C(N)=O)c4cc[nH]c4n3)c(C)c2)C1 | 9.79 | 1.14 | 5.4 | 5.54 | 27.4 | 8.31 | 33.4 | 7.56 | 28.2 | 5.61 |
| Cc1cccc(-c2n[nH]cc2-c2ccc3ncccc3n2)n1 | 1.88 | 1.95 | 9.98 | 3.21 | 1.47 | 1.47 | 1.32 | 0.26 | 1.23 | -0.77 |
| COc1cc(C)c(NC(=O)CN(C)C)cc1Nc1nc(Nc2cccc(F)c2C(N)=O)c2cc[nH]c2n1 | 7.81 | 2.05 | -2.14 | – | 3.93 | 2.75 | 6.44 | 3.06 | 6.56 | -0.92 |
| Nc1nc(-c2ccccn2)c(-c2ccc3ncccc3n2)s1 | 2.67 | -0.44 | 0.23 | 0.82 | 0.6 | 3.55 | 7.22 | 3.63 | 5.74 | 2.42 |
| Fc1cccc(COc2ccc(Nc3ncnc4cc(-c5ccc[nH]5)sc34)cc2Cl)c1 | 3.81 | 2.17 | 9.41 | -0.46 | -0.93 | 3.64 | 2.48 | 3.55 | 2.69 | 5.88 |
| CCCN1CCC(Oc2cc(Nc3nc(Nc4cccc(F)c4C(N)=O)c4cc[nH]c4n3)c(OC)cc2Cl)CC1 | 1.14 | 1.16 | 1.57 | -1.5 | 0.24 | 2.31 | 24.1 | 1.35 | 23.7 | -1.14 |

| Structure (SMILES) | inhibition [1] [%] | inhibition [2] [%] | inhibition [3] [%] | inhibition [4] [%] | inhibition [5] [%] | inhibition [6] [%] | inhibition [7] [%] | inhibition [8] [%] | inhibition [9] [%] | inhibition [10] [%] |
| --- | --- | --- | --- | --- | --- | --- | --- | --- | --- | --- |
| COc1cc2c(cc1Nc1nc(N3CCc4ccccc43)c3cc[nH]c3n1)N(C(=O)CN(C)C)CC2 | 1.54 | -0.07 | -1.83 | 1.18 | – | 1.69 | 2.22 | 1.91 | 1.68 | -4.52 |
| O=C1NC(=O)C(c2ccc(Cl)cc2)=C1Nc1ccc(Cl)c(C(=O)O)c1 | -3.28 | -3.3 | 0.94 | -3.81 | -2.06 | -1.66 | -3.28 | -4 | -3.77 | -4.76 |
| Nc1ncnc2occ(-c3ccc(NC(=O)Nc4cccc(C(F)(F)F)c4)cc3)c12 | 32.2 | 7.17 | 45.7 | 1.4 | 1.43 | 7.07 | 13.3 | 5.78 | 13.5 | 0.71 |
| CS(=O)(=O)Nc1ccc(N/C=C2\C(=O)Nc3ccccc32)cc1 | 6.06 | -1.31 | 10.4 | -3.14 | -2.93 | -2.74 | -2.55 | -3.06 | -2.04 | -5.04 |
| NS(=O)(=O)c1cccc(-c2ccc3c(NC(=O)C4CC4)n[nH]c3c2)c1 | 15.4 | -2.48 | 6.25 | -1.92 | -0.84 | -1.67 | -2.14 | -2.01 | -2.08 | -7.61 |
| CCn1c(-c2nonc2N)nc2ccncc21 | -0.39 | 1.81 | -1.91 | 7.67 | 3.68 | 2.92 | 2.33 | 1.64 | 3.84 | 6.58 |
| Cc1cc(O)cc(C)c1/C=C/c1cncc(-c2nn[nH]n2)c1 | 11.2 | 5.57 | 41.3 | -1.14 | – | 7.69 | 10.1 | 7.48 | 8.79 | 4.51 |
| COc1ccc2cc(-c3c(-c4ccncc4)nc(-c4ccc([S+](C)[O-])cc4)n3C)ccc2c1 (configuration not stated) | 0.86 | 2.16 | 8.42 | 1.94 | 2.34 | 3.84 | 5.05 | 4.92 | 4.5 | 0.38 |
| CNC(=O)c1cncc(/C=C/c2c(Cl)cccc2Cl)c1 | 4.06 | 3.3 | 17.2 | 0.11 | 1.58 | 6.39 | 10.5 | 3.03 | 4.23 | 5.08 |
| COc1ccc(-c2nn3ncccc3c2-c2ccnc(Nc3ccc(Cl)c(C(F)(F)F)c3)n2)cc1 | 3.05 | 7.39 | 46.2 | 0.91 | -1.1 | 3.94 | 4.03 | 3.98 | 3.99 | -1.5 |
| [O-][S+]1CCN(Cc2ccc(-c3ccc4ncnc(Nc5ccc(OCc6ccccc6)c(F)c5)c4c3)o2)CC1 | 3.36 | 5.74 | 30.5 | 2.48 | 1.13 | 2.02 | 5.8 | 2.97 | 6.44 | -0.54 |
| COc1ccc(COc2ccc(Cc3cnc(N)nc3N)cc2OC)cc1 | 0.77 | -0.39 | -3.3 | 3.08 | 4.05 | -1.31 | -0.42 | -1.07 | 0.7 | 1.84 |
| Cc1nnc(-c2ccc(C)c(-c3ccc(C(=O)Nc4cccc(C#N)c4)cc3)c2)o1 | 1.98 | 1.42 | 5.81 | 2.77 | 3.12 | 3.86 | 3.97 | 3.34 | 3.85 | -4.37 |
| Cc1nn(C)c2cc(N(C)c3ccnc(Nc4cccc(S(N)(=O)=O)c4)n3)ccc12 | 29.9 | 9.9 | 45.6 | -2.66 | 16 | 4.26 | 7.71 | 4.01 | 6.87 | -2.36 |
| Nc1ncnc2occ(-c3ccc(NC(=O)Nc4cc(C(F)(F)F)cc(C(F)(F)F)c4)cc3)c12 | 29.6 | 1.45 | 11.7 | 2.13 | – | 3.58 | 7.33 | 2.27 | 7.76 | 4.46 |
| CC1=C(C(=O)Nc2ccc3[nH]ncc3c2)C(c2ccc(Cl)c(Cl)c2)CC(=O)N1 (configuration not stated) | 1.34 | 4.16 | 20 | 0.71 | 2.3 | 5.79 | 31.6 | 6.48 | 31.4 | 4.61 |
| N#Cc1c(NC(=O)c2cccc3ccccc23)sc2c1CCCC2 | 2.06 | 3.08 | 2.43 | 2.19 | 4.42 | 4.29 | 5.63 | 4.43 | 5.4 | -0.45 |
